Source: PubChem (National Center for Advancing Translational Sciences (NCATS))
Shown are actives, neighbours in structure and some others; about 19% of the full set was active somewhere.
HT1080 IDH1KD tx – HT-1080 IDH1 knockdown cell toxicity (counter line) | HT-1080 IDH1 knockdown viability, ATP luminescence, 48 h | Potency, µM (doses to about 46.1 µM), inactives show top-dose activity, negative = toxicity, hits mostly cytotoxic | 360,000 compounds, 2% hits | AID 686971;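 further: potency means the concentration at half of the fitted maximal effect; 0% = DMSO wells and -100% = cell-free medium wells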
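Assay cells: HT-1080 with IDH1 knockdown, 750 per well, RPMI/5% FBS. Exposure: 48 h at 37 °C following 2 h pre-incubation. Read: CellTiter-Glo luminescence; fitted concentration-response, curve class assigned.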
IL-1B inflam inh – inflammasome signaling inhibition, IL-1 beta readout. THP-1 LPS/ATP IL-1B secretion, AlphaLISA, 16 h; stronger effect = lower value. activity change, % at 57.5 µM. 360,000 compounds, 4.7% hits. AID 743279; in the data active means activity change below about -50%; inconclusive means mostly about -30% to -49%
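Secreted IL-1B measured by AlphaLISA bead assay after 16 h compound exposure of THP-1 cells; compounds (final up to 57.5 uM) added 1 h before LPS (250 ng/mL) and ATP (1.25 mM) stimulation; lower signal means less secretion.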
TDP1 cell CPT – DT40-hTDP1 cell growth loss with CPT | chicken DT40 Tdp1-/-;hTDP1 cells + 20 nM CPT, ATP luminescence, 48 h | Potency, µM (doses to about 46.2 µM), without a hit: at the highest dose activity change, negative = growth inhibition, hits mostly inhibitors | 420,000 compounds, 12% hits | AID 686979; further: potency means the concentration at half of the fitted maximal effect; nearly all actives have a fitted effect of over 55% in size
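Chicken DT40 Tdp1-/- cells complemented with human TDP1, 400 cells/well, exposed to compounds plus 20 nM camptothecin for at least 48 h at 37 C; viability read as ATP content by CellTiter-Glo luminescence.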
DT40 TDP1 no CPT – qHTS for Inhibitors of human tyrosyl-DNA phosphodiesterase 1 (TDP1): qHTS in cells in absence of CPT | DT40 Tdp1-/- hTDP1 cells, no CPT, ATP luminescence, 48 h | Potency, µM (doses to about 46.2 µM), for inactives: at the top dose activity change, negative = growth inhibition, usual class: inhibitors | 420,000 compounds, 15% hits | AID 686978, 2013; further: potency means the concentration at half of the fitted maximal effect; nearly all actives have a fitted effect of over 55% in size
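Luminescent ATP content (CellTiter-Glo) served as the growth readout. Knockout chicken DT40 cells expressing human TDP1 were exposed to compounds without camptothecin for a minimum 48 hr at 37 °C.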
HT1080NT lethal – kills 2HG-producing HT-1080-NT fibrosarcoma cells | HT-1080-NT fibrosarcoma viability, CellTiter-Glo ATP luminescence, 48 h | Potency, µM (highest dose often 46.1 µM), without a hit: top-dose activity, negative = less viability, usual class: cytotoxic | AID 686970 | 360,000 compounds, 1.6% hits;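 further: NT is the 2HG producing partner of a matched IDH1 knockdown line; potency means the concentration at half of the fitted maximal effect; 0% = DMSO-treated cells and -100% = media-only wells without cells; nearly all actives have a fitted effect of over 55% in size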
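Read-out is CellTiter-Glo luminescence after 10 minutes at room temperature, following 48 hours' compound treatment of HT-1080-NT cells (750 cells/well, RPMI, 5% FBS, 37 degrees C).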
ELG1 repair inh – blocks ELG1-dependent DNA repair in HEK293T cells; 330,000 compounds, 2.3% hits; Potency, µM (doses to about 46.1 µM), for inactives: top-dose activity change, negative = inhibition, usual class: inhibitors; AID 504467; HEK293T ELG1-luciferase reporter, luminescence, 16 h; DNA damage induced by 5-fluorouridine; further: potency means the concentration at half of the fitted maximal effect; nearly all actives have a fitted effect of over 55% in size
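5-Fluorouridine DNA damage + compound/DMSO, 2,000 cells/well, 16 h, 37 °C/5% CO2. ONE-Glo, 30 min RT, luminescence. Readout = decrease in reporter signal.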
* hit, by the source's call; ? = inconclusive; . = not tested or not shown; ! = not active in a repeat. Unless noted, the call rests on the fitted dose curve; in most records, active means well fitted curve in the direction sought with a large enough effect; inconclusive means small, poorly fitted or top-dose-only effect, or another doubt; inactive means no such curve, though single readings can be large; an effect the other way counts as inactive or inconclusive. Unless noted, on the % scale 0 is the no-effect control and ±100 the full control effect.

SMILES	HT1080 IDH1KD tx	IL-1B inflam inh	TDP1 cell CPT	DT40 TDP1 no CPT	HT1080NT lethal	ELG1 repair inh
CN(Cc1nccn1C)C(=O)C1CCC(=O)N(Cc2cccc(C(F)(F)F)c2)C1 (stereo unspecified)	4.7%	19.5	-4.9%	5.2%	2.7%	9.4%
CCCCN(C)C(=O)Cn1c(=O)oc2cc(S(=O)(=O)N3CC(C)CC(C)C3)ccc21 (stereo unspecified)	-2.7%	12.6	?	?	-6.8%	?
CCOC(=O)c1ccc(P(=O)(c2ccccc2)c2ccccc2)cc1	-11.6%	-8.2	?	23.1µM*	-10.4%	?
c1ccc(-n2cnnn2)cc1	.	.	-4.2%	-1.9%	.	.
O=C(CNc1cccc(S(=O)(=O)N2CCCCC2)c1)Nc1ccc(C(F)(F)F)cc1	-25.1%	12.5	?	?	-5.8%	.
Cc1[nH]c2ccccc2c1C(=O)CSc1n[nH]c(N)n1	-16.8%	6.8	-0.5%	-15.4%	-7.5%	9.2%
O=C(CCN1C(=O)/C(=C\c2ccccc2Cl)SC1=S)Nc1cccnc1	11.5%	-52.5*	-14.8%	?	7.7%	-6.4%
O=C(COC(=O)c1ncc(Cl)c(Cl)c1Cl)NC1CCCCCC1	0.6%	-27.5	1.0%	-3.1%	-4.7%	26.8%
CCN1CCN(CCCNC(=O)c2cc3sccc3n2CC)CC1	-0.6%	-12.1	-2.8%	-5.6%	0.0%	24.6%
C=C/C(C)=C/CC1C(=C)CCC2C(C)(C(=O)O)CCCC12C (stereo unspecified)	4.3%	9.4	5.5%	3.6%	-4.0%	-3.4%
CCOC(=O)c1c(C)[nH]c(C(=O)OCC(=O)Nc2cc(C)c(Cl)cc2OC)c1C	-4.1%	70.4	3.66µM*	4.61µM*	-1.8%	?
Cc1cc(C)n2[nH]c(=O)cc2n1	4.0%	9.8	-10.8%	-9.7%	10.3%	.
CCOc1ccc(/C=N/OCC(=O)NCc2ccco2)cc1	-18.8%	3.6	?	23.1µM*	3.4%	-29.0%
CC(C)(C)OC(=O)N1CCC(c2c(C(=O)NCCc3ccccc3)cnn2-c2ccc(F)cc2)CC1	.	.	?	16.4µM*	.	.
N#C/C(=C\c1ccc(Cl)cc1)c1nc(-c2cc3c(ccc4ccccc43)oc2=O)cs1	.	.	4.0%	3.5%	.	.
COc1ccccc1NC(=O)N1CCc2c([nH]c3ccccc23)C1C(F)(F)F (stereo unspecified)	-9.9%	-60.5*	-30.0%	-28.0%	-20.4%	0.0%
Cn1nc(C(=O)NCC(c2cccs2)N2CCOCC2)c2ccccc2c1=O (stereo unspecified)	-10.5%	37.2	25.9µM*	16.4µM*	-8.1%	-23.8%
c1ccc(SCCN2CCN(c3ccccc3)CC2)cc1	-0.6%	-0.9	-15.8%	-13.6%	0.2%	10.3%
CCOCN(C(=O)Cn1cnc2ccccc21)c1c(C)cccc1CC	-9.9%	24.0	20.6µM*	23.1µM*	-11.4%	0.4%
CC(C)N(Cc1ccccc1)C(=O)c1nc(-c2ccc(Cl)cc2)n2c1CCCCC2	.	.	9.2µM*	18.4µM*	.	.
COc1ccc(NC(=O)N2CCCc3ccccc32)cc1	7.5%	6.5	-6.4%	-15.1%	-2.1%	?
CCN1CCC[C@H]1CNC(=O)c1c(OC)ccc(Br)c1OC	1.5%	2.8	33.5µM*!	29.9µM*!	-0.5%	8.1%
CCC(C)NCC(O)(c1ccc(Cl)cc1)c1ccc(Cl)cc1 (stereo unspecified)	?	?	23.1µM*	23.1µM*	?	-12.7%
COCCCNC(=O)c1ccc2c(c1)N(Cc1ccccc1F)C(=O)c1ccccc1S2=O (stereo unspecified)	.	.	-5.8%	-14.2%	.	.
CCOc1ccccc1-c1nc(SCC(=O)c2ccc(OC)c(Br)c2)n[nH]1	.	.	-15.5%	-5.4%	.	.
SMILES	HT1080 IDH1KD tx	IL-1B inflam inh	TDP1 cell CPT	DT40 TDP1 no CPT	HT1080NT lethal	ELG1 repair inh
Cc1ccc(-c2csc(-c3nc(-c4ccc(Br)s4)cs3)n2)cc1	.	.	2.5%	-5.4%	.	.
Cc1ccnc(NC(=O)c2ccc3c(c2)NC(=O)C(C)S3)c1 (stereo unspecified)	-15.9%	-14.1	-22.4%	?	-5.9%	?
O=C(NCc1ccccc1)N1CCN(c2ccc(F)cc2)CC1	21.2%	-6.0	18.4µM*	14.6µM*	22.9%	0.4%
CCC(C(=O)NC1CCCC1)N(C(=O)Cn1nnc(-c2cccs2)n1)c1cnc2ccccc2c1 (stereo unspecified)	-3.8%	43.2	-9.8%	4.1%	13.2%	-2.4%
CC(C)(Oc1ccc(Cl)cc1)C(=O)NCC(c1cccs1)N1CCOCC1 (stereo unspecified)	-11.3%	-7.1	?	18.4µM*	-11.2%	?
O=C(/C=C/c1ccc(Cl)c([N+](=O)[O-])c1)Nc1cccc(NC(=O)c2ccco2)c1	?	-99.5*	?	?	?	?
Cc1ccc(C(=O)NC(=S)NNC(=O)c2ccccc2O)cc1	?	66.9	?	?	?	30.8%
COc1ccc(CCNC(=O)Nc2ccc3c(c2)c(=O)n(C)n3Cc2ccc(Cl)cc2)cc1OC	-24.6%	-16.3	8.2µM*	?	-24.3%	.
Cc1ccc(S(=O)(=O)CC(=O)Nc2sc3c(c2C(N)=O)CCCC3)cc1	.	.	14.6µM*	20.6µM*	.	.
CC(=O)Nc1ccc(NC(=O)CCn2nnc3ccccc32)cc1	11.2%	-10.5	?	23.1µM*	-0.4%	?
O=C(NC1(C(F)(F)F)C(=O)Nc2c1c(=O)[nH]c(=O)n2-c1ccc(F)cc1)c1ccccc1 (stereo unspecified)	.	.	-14.5%	-22.9%	.	.
CCOC(=O)c1c(C)[nH]c(C)c1S(=O)(=O)N1CCC(C(=O)N2CCN(c3cc(C)ccc3C)CC2)CC1	.	.	23.1µM*	23.1µM*	.	.
